Bioassay records from PubChem BioAssay.
An excerpt weighted towards active compounds, which were near 2.2% of everything screened.
aSyn 5UTR inh: MLPCN primary screen, SNCA 5' untranslated region; AID 1813, 2009; inhibition, % (tested at 7.5 µM); alpha-synuclein 5'UTR reporter, inhibitor activity; 300,000 compounds, 0.82% hits; in the data active = inhibition above about 60%; inconclusive = no clear call, values can overlap the other calls;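 also: H4 neuroglioblastoma cells stably carrying SNCA 5'UTR luciferase fusion; 0% = DMSO wells and 100% = positive control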
APP 5UTR inh: inhibitors of APP translation via 5'UTR reporter, primary screen, APP 5'UTR luciferase, SH-SY5Y cells. SH-SY5Y APP 5'UTR-luciferase reporter, luminescence. inhibition, % at 2 µM. 190,000 compounds, 0.82% hits;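 active = inhibition above a set limit, derived from the sample mean plus 3 SD, cut at about 45% in these data; inconclusive = one replicate passes the limit while the other fails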
BaF3 tox: parental Ba/F3 cell viability inhibition, counter-screen for JAK2V617F inhibitor project, murine pro-B, CellTiter-Glo luminescence; CellTiter-Glo ATP luminescence; inhibition, % at 5.6 µM; 220,000 compounds, 1.1% hits; AID 1486, 2009;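 active = inhibition above a per-campaign cutoff, the mean inhibition of all tested compounds plus 3 SD, cut at about 27% in these data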;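 also: 0% = DMSO wells and 100% = JAK Inhibitor I control wells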
IEC-6 cytotox: cytotoxicity in IEC-6 intestinal epithelial cells, primary screen, cytotoxicity control for KLF5 inhibitor project, cell-based, luminescence. IEC-6 cytotoxicity, luminescence viability. inhibition, % at 5 µM. 290,000 compounds, 0.78% hits. AID 1825, 2009; in the data active = inhibition above about 22%;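 also: 0% = plate median of test compound wells and 100% = cytotoxic reference compound wells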
KLF5 inhibitor: KLF5 expression inhibitors, primary screen, DLD-1 cells, luminescence. inhibition, % at 5 µM. AID 1700, 2009. 290,000 compounds, 0.23% hits. DLD-1 KLF5 promoter-luciferase reporter;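 active = inhibition above a per-plate limit of that plate's mean compound inhibition plus 3 SD, cut at about 60% in these data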;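 also: 0% = DMSO wells and 100% = LY294002 at 200 µM; higher means less KLF5 promoter-driven luciferase light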
Ba/F3 V617F tox: reduced viability of JAK2V617F-dependent Ba/F3 cells, primary screen, JAK2V617F inhibitor project, cell-based, Ba/F3 EpoR-JAK2V617F, luminescence; ATP luminescence; 220,000 compounds, 1.1% hits; AID 1446, 2008; inhibition, % at 5.6 µM;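 active = inhibition above the campaign mean plus 3 SD over all tested compounds, cut at about 24% in these data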;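 also: cytokine-independent growth of Ba/F3 cells driven by EpoR plus mutant JAK2; 0% = DMSO-treated cells and 100% = JAK inhibitor I control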
Starred values were filed as active, the others as inactive.

For COc1ccc(/C=C2/SC(=S)N(CCC(=O)O)C2=O)cc1 the results were aSyn 5UTR inh 98*, APP 5UTR inh 50*, BaF3 tox -2, IEC-6 cytotox -6, KLF5 inhibitor 26 and Ba/F3 V617F tox -2.
For COc1cccc(CNC(=O)CCS(=O)(=O)c2ccc3c(c2)NC(=O)CO3)c1 the results were aSyn 5UTR inh 99*, IEC-6 cytotox 0 and KLF5 inhibitor -10.
Screening CCOCCCNC(=O)c1ccc2c(c1)N=C(CC)c1cc(Br)ccc1S2 returned aSyn 5UTR inh 88*, APP 5UTR inh 94*, BaF3 tox 95*, IEC-6 cytotox 93*, KLF5 inhibitor 74* and Ba/F3 V617F tox 92*.
Screening Cc1cc(C)cc(NC(=O)C2CCCN2S(=O)(=O)c2ccc3c(c2)n(C)c(=O)c(=O)n3C)c1 (stereo not drawn) returned aSyn 5UTR inh -10, IEC-6 cytotox -2 and KLF5 inhibitor -7.
Nc1nc(N)c2c(ccc3nccc32)[nH]1 was read as aSyn 5UTR inh 49, BaF3 tox 102*, IEC-6 cytotox 71*, KLF5 inhibitor 4 and Ba/F3 V617F tox 94*.
CCOC(=O)Cc1csc(/N=C/c2c(O)n(-c3ccc(C)c(C)c3)c(=O)c3ccccc23)n1 was read as aSyn 5UTR inh 105*, APP 5UTR inh 22, BaF3 tox 7, IEC-6 cytotox -3, KLF5 inhibitor -8 and Ba/F3 V617F tox -3.
CCOC(=O)C[N+](C)(C)CCOC1CC2CCC1(C)C2(C)C (stereo not drawn) was read as aSyn 5UTR inh -6, APP 5UTR inh -32, BaF3 tox 30*, IEC-6 cytotox 0, KLF5 inhibitor 18 and Ba/F3 V617F tox 15.
For COc1ccc(C2=CC(=O)C=CC2=O)cc1 the results were aSyn 5UTR inh -38, APP 5UTR inh 48*, BaF3 tox -9, IEC-6 cytotox -4, KLF5 inhibitor -22 and Ba/F3 V617F tox 0.
Cn1c(=O)c2c(ncn2CC2OCCO2)n(C)c1=O was read as aSyn 5UTR inh 11, IEC-6 cytotox -4 and KLF5 inhibitor -18.
For CCN(CC)CCNC(=O)c1cn(CC)c2ccc(S(=O)(=O)N3CCc4ccccc4C3)cc2c1=O the results were aSyn 5UTR inh 4, IEC-6 cytotox 4 and KLF5 inhibitor -7.
For C[C@]12CC[C@@H]3c4ccc(OC(=O)c5ccccc5)cc4CC[C@H]3[C@@H]1CC[C@@H]2O the results were aSyn 5UTR inh -12, APP 5UTR inh -14, BaF3 tox 4, IEC-6 cytotox 2, KLF5 inhibitor -1 and Ba/F3 V617F tox 3.
Screening CCOc1ccc(OCc2cccc(C(=O)N3CCCC3)c2)cc1 returned aSyn 5UTR inh -4, APP 5UTR inh -117, BaF3 tox 8, IEC-6 cytotox 2, KLF5 inhibitor -134 and Ba/F3 V617F tox 3.
Cc1nn(-c2cc(N3CCCCC3)ccc2N)c(=O)c2ccccc12 was read as aSyn 5UTR inh -5, APP 5UTR inh -6, BaF3 tox -2, IEC-6 cytotox -7, KLF5 inhibitor -31 and Ba/F3 V617F tox -7.
For Cc1nnc(NC(=O)CSc2nc3ccccc3o2)s1 the results were aSyn 5UTR inh -6, APP 5UTR inh -10, BaF3 tox 2, IEC-6 cytotox -1, KLF5 inhibitor 9 and Ba/F3 V617F tox 3.
For Cc1ccc(NC(=O)COC(=O)CN2C(=O)NC(C)(C)C2=O)cc1S(=O)(=O)N1CCOCC1 the results were aSyn 5UTR inh -2, APP 5UTR inh -16, BaF3 tox 2, IEC-6 cytotox 5, KLF5 inhibitor 0 and Ba/F3 V617F tox -3.
CCCCn1c(CN2CCN(c3ccccc3)CC2)nc2c1c(=O)n(C)c(=O)n2C was read as aSyn 5UTR inh -31, APP 5UTR inh -3, BaF3 tox 29*, IEC-6 cytotox 6, KLF5 inhibitor -2 and Ba/F3 V617F tox 23.
For N=C1c2ccccc2CN1NC(=O)COc1ccc(Cl)cc1 the results were aSyn 5UTR inh -18, APP 5UTR inh -25, BaF3 tox 5, IEC-6 cytotox 9, KLF5 inhibitor 3 and Ba/F3 V617F tox -1.
For O=C(NCC1CCCO1)c1ccc(NC(=O)c2cccc(Cl)c2)cc1 (stereo not drawn) the results were aSyn 5UTR inh 6.
`Cc1cc(NC(=O)CSc2nnc(-c3ccncc3)n2-c2ccccc2)no1` gave aSyn 5UTR inh -9, APP 5UTR inh -4, BaF3 tox -1, IEC-6 cytotox 5, KLF5 inhibitor -45 and Ba/F3 V617F tox -6.
For Clc1ccc(/C=C/c2nc3ccccc3[nH]2)c(Cl)c1 the results were aSyn 5UTR inh 68*, APP 5UTR inh -221, BaF3 tox 17, IEC-6 cytotox 9, KLF5 inhibitor 47 and Ba/F3 V617F tox 15.
Clc1ccc(-c2cn(-c3ccccc3)c3[n+]2CCS3)cc1 was read as aSyn 5UTR inh -21, APP 5UTR inh -12, BaF3 tox 78*, IEC-6 cytotox -2, KLF5 inhibitor -17 and Ba/F3 V617F tox 54*.
Cc1cccc(C)c1-n1c(C)cc(/C=N\Nc2ccc([N+](=O)[O-])cn2)c1C was read as aSyn 5UTR inh -20, APP 5UTR inh 6, BaF3 tox 3, IEC-6 cytotox 11, KLF5 inhibitor -26 and Ba/F3 V617F tox 1.
For CN(/N=C/c1cc(Br)cc(Br)c1O)c1cccc(C(F)(F)F)n1 the results were aSyn 5UTR inh 70*, IEC-6 cytotox 9 and KLF5 inhibitor -2.
CCN(CC)c1ccc(/C=N/Nc2nc3ccccc3[nH]2)c(O)c1 was read as aSyn 5UTR inh 84*, APP 5UTR inh -9, BaF3 tox 4, IEC-6 cytotox 2, KLF5 inhibitor -5 and Ba/F3 V617F tox 3.
Screening COc1ccc(S(=O)(=O)N(C)c2ccc(C(=O)N3CCN(c4ccccc4)CC3)cc2)cc1OC returned aSyn 5UTR inh 37, IEC-6 cytotox -4 and KLF5 inhibitor -8.
Screening CC(=O)c1ccc(OC(C)C)c(CC(C(N)=O)C(N)=O)c1 returned aSyn 5UTR inh -4, APP 5UTR inh 46*, BaF3 tox 5, IEC-6 cytotox -3, KLF5 inhibitor -45 and Ba/F3 V617F tox 1.
CC(C(=O)NCc1ccc2c(c1)OCO2)N1c2cccc3cccc(c23)S1(=O)=O (stereo not drawn) was read as aSyn 5UTR inh 2, APP 5UTR inh 13, BaF3 tox 1, IEC-6 cytotox -5, KLF5 inhibitor 2 and Ba/F3 V617F tox -2.
Screening O=C1OCCC1Sc1nnc(-c2ccc(Cl)cc2Cl)o1 (stereo not drawn) returned aSyn 5UTR inh 90*, BaF3 tox -2, IEC-6 cytotox 4, KLF5 inhibitor 31 and Ba/F3 V617F tox 2.
COc1ccc(C)cc1NC(=O)C(Sc1nnc(-c2ccncc2)n1-c1ccc(Cl)cc1)c1ccccc1 (stereo not drawn) was read as aSyn 5UTR inh -11, APP 5UTR inh 9, BaF3 tox 7, IEC-6 cytotox 3, KLF5 inhibitor 14 and Ba/F3 V617F tox 5.
Screening CCSc1nnc2ccc(-c3ccc(OC)c(OC)c3)nn12 returned aSyn 5UTR inh 62*, IEC-6 cytotox 10 and KLF5 inhibitor -36.
Screening CC(=O)C1=C(C)NC(SCC(N)=O)=C(C#N)C1CC(C)C (stereo not drawn) returned aSyn 5UTR inh 1, APP 5UTR inh -33, BaF3 tox 0, IEC-6 cytotox 3, KLF5 inhibitor -9 and Ba/F3 V617F tox -2.
